The supplement of paper PMC11219838
A number with no mark means an inactive call.

Each compound was assayed on Caenorhabditis elegans L1 (N2) (assay: survival and reproduction score of C. elegans L1 (0: 0-10 living worms, 1: 11-20, 2: 21-50, 3: >50, 4: overgrown) (score 0-4); higher = more worms, less nematicidal, active = 1 or less; extreme values may be limits of the assay). Conditions: 60 µM; 6 days; temperature: 20 °C.
Procedure, shortened: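 After compound was pinned to 60 µM final (0.6% v/v DMSO) into wells with roughly 20 synchronized C. elegans N2 L1s and E. coli HB101 in liquid NGM, the sealed 96-well plates were shaken at 200 rpm for 6 days at 20 °C. Under a dissection microscope, survival and reproduction were graded ordinally by living worms per well. A grade of 0 stood for 0–10 worms and 4 for overgrown, starved wells; two biological replicates were averaged.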

Row | Structure (SMILES) | survival and reproduction score
1 | CCOc1nc(C)ccc1-c1noc(-c2cccc(C)c2)n1 | 4
2 | Clc1ccc(SCc2nc(-c3cccnc3)no2)cc1 | 2.5
3 | CCn1c(SCc2nnc(-c3ccccc3)o2)nnc1-c1ccco1 | 4
4 | CCCc1ccc(-c2ccc(-c3nc(-c4ccccn4)no3)cc2)cc1 | 4
5 | O=C(CSc1nnc(-c2ccc(Br)cc2)o1)NC1CCCCC1 | 4
6 | O=C(CSc1nnc(-c2ccccc2)o1)Nc1ccccc1C(F)(F)F | 4
7 | Cc1ccoc1-c1nnc(-c2ccco2)o1 | 3.5
8 | Clc1ccc(CSc2nnc(-c3ccccc3)o2)cc1Cl | 4
9 | Cc1ccc(SCc2nc(-c3cccc(C)c3)no2)cc1 | 4
10 | Cc1ccc(-c2nc(-c3ccc(F)cc3)no2)cc1 | 0 (active)
11 | COc1cccc(-c2noc(COc3ccc(C)cc3)n2)c1 | 4
12 | Cc1cccc(-c2nnc(SCC(=O)Nc3ccccc3C(C)C)o2)c1 | 4
13 | c1ccc(CSc2nnc(-c3cccnc3)o2)cc1 | 4
14 | c1ccc(COc2cccc(-c3nc(-c4ccncc4)no3)c2)cc1 | 4
15 | Cc1ccc(OCc2nc(-c3ccncc3)no2)c(Br)c1 | 3.5
16 | Cc1cccc(-c2noc(COc3ccc(C)c(C)c3)n2)c1 | 4
17 | COc1ccc(NC(=O)c2ccccc2-c2nc(-c3ccccc3C)no2)cc1 | 4
18 | Cc1ccc(-c2nc(-c3ccc(Br)cc3)no2)cc1 | 4
19 | CN(C)c1ccc(-c2nnc(SCc3ccccc3)o2)cc1 | 4
20 | Cc1ccc(-c2noc(-c3ccc(C)cc3C)n2)cc1 | 4
